Among all 2,300 compounds or so, about 350 (15%) were called active. The list is a sample of the results. Measured potencies and affinities stand elsewhere. Values without a mark were called inactive. How the calls were made is not given here.
test: HepG2 cell cytotoxicity, dose response, cytotoxicity control for non-replicating M. tuberculosis project (AID 489018); conditions: series mostly up to 20 µM; viability: at the top concentration;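 further: HepG2 human liver cells; 100% = vehicle-treated cells and 0% = background signal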

| Compound | viability |
| --- | --- |
| Clc1cccc(OCCN2CCN(CCOc3cccc(Cl)c3)CC2)c1 | 88.1% |
| COc1ccc(C2(O)CCN(CCCCOc3ccccc3)CC2)cc1 | 94.8% |
| OCC1(CCOc2ccccc2)CCN(Cc2cc(Cl)ccc2O)CC1 | 117% |
| CC(C)Cn1c(N)c(C(=O)COC(=O)c2cnc(Cl)c(Cl)c2)c(=O)n(C)c1=O | 102% |
| O=C(Oc1cccnc1)c1ccc(Cl)c(Cl)c1 | 103% |
| CC(=O)c1ccc(-n2cc(-c3ccc(C(C)(C)C)cc3)[n+]3c2SCCC3)cc1 | 100% |
| Cn1c(=O)c(Oc2ccc(F)cc2)c(O)c2ccccc21 | 95.5% |
| O=C(Nc1nccs1)c1ccc(COc2ccc(Cl)cc2)o1 | 98.2% [at 5 µM] |
| COc1cccc(COC(=O)CCNC(=O)c2ccc(Cl)cc2)c1OC | 106% |
| O=C(Oc1ccccc1)c1ccc(COC(=O)c2cnccn2)cc1 | 99.2% |
| NC1=NC[C@H](Cc2ccccc2)N1CCCCC1CCCCC1 | 96.8% [at 5 µM] |
| CCCC(=O)N1CCC(Cc2ccccc2)CC1 | 120% |
| Cc1ccc(NC(C)C(=O)N/N=C/c2ccc([N+](=O)[O-])s2)cc1 (centres undefined) | 82.1% |
| CC(CN1CCOCC1)OC(=O)c1ccc(Br)cc1 (centres undefined) | 80% |
| Cc1ccc(NC(CC(=O)c2ccccc2)C(=O)O)cc1Cl (centres undefined) | 99.8% |
| CC(CN1CCOCC1)OC(=O)c1ccc2c(c1)OCCO2 (centres undefined) | 95.4% |
| CCOc1ccc(C(=O)CCN2CCCCCC2)cc1 | 106% [at 5 µM] |
| CC(NC(=O)OCc1ccccc1)c1ccccc1 (centres undefined) | 96% |
| COc1ccc2cc(C(=O)C3CCCN(Cc4ccccn4)C3)ccc2c1 (centres undefined) | 74.4% |
| CC(C)COc1ccc(C(=O)CCN2CCCCC2)cc1 | 94.7% |

| Compound | viability |
| --- | --- |
| COc1ccc(C(=O)CCN2CCCCCC2)cc1 | 95% |
| CC(=O)c1cc2c(ccc3ccccc32)oc1=O | 99.2% [at 5 µM] |
| Cc1c([N+](=O)[O-])cnc(Sc2ccccc2)c1[N+](=O)[O-] | 97.7% |
| O=C(C/C=N\OCc1ccc([N+](=O)[O-])cc1)Nc1ccccc1 | 99% |
| Cc1nnc(N/N=C/c2cccc(OCc3ccc(Cl)c(Cl)c3)c2)n1N | 83.2% |
| O=C(CN1CCC(NC(=O)c2cccc(F)c2)CC1)Nc1ccc(Br)cc1 | 96.4% [at 5 µM] |
| COc1cccc(NC(=O)c2cnc(SC)nc2)c1 | 106% |
| CCOC(=O)c1c(C)nc2c3ccccc3ccn12 | 101% [at 5 µM] |
| COC(=O)c1ccc(N2CCN(CCNC(=O)Nc3ccc(OC)cc3)CC2)cc1 | 104% |
| COC(=O)COc1ccc2c(=O)c(Oc3ccccc3)c(C)oc2c1 | 98% |
| O=C(CCN1CCCCCC1)c1ccccc1 | 105% |
| O=C(CCSc1ccccc1)N1CCCC1 | 86% |
| O=C(Nc1nc(-c2cc(F)ccc2F)cs1)c1ccccn1 | 107% [at 5 µM] |
| Cc1ccc2nc(NC(=O)c3ccccn3)sc2c1 | 91.4% |
| O=C(Nc1nccs1)c1ccccn1 | 97% |
| Cc1cnc(NC(=O)c2ccccn2)s1 | 83.2% |
| CC1=C(/C=C/C(C)=N\NC(=O)c2ccncc2)C(C)(C)CCC1 | 84.7% |
| O=C(COC(=O)COc1ccc(Nc2ccccc2)cc1)NCc1ccco1 | 103% [at 5 µM] |
| O=C(COc1ccccc1)Nc1nnc(-c2ccc(Cl)cc2)o1 | 105% |
| CC(C)Cc1cc(C(=O)Nc2ccc(F)cc2F)no1 | 99.7% |

| Compound | viability |
| --- | --- |
| O=C(Nc1c(F)cc(F)cc1Br)c1cc(-c2ccccc2)on1 | 101% |
| O=C(N/N=C\c1ccc([N+](=O)[O-])s1)C1COc2ccccc2O1 (centres undefined) | 96.5% |
| O=C(CCSc1nnc(-c2ccncc2)o1)Nc1cccc(Cl)c1 | 95.7% |
| CCn1ccc(C(=O)Nc2cccc(Cl)c2)n1 | 111% [at 5 µM] |
| Cc1noc2ncnc(Sc3ccc(Br)cc3)c12 | 99.2% |
| O=c1cc(-c2ccccc2Cl)oc2c([N+](=O)[O-])c(O)cc(O)c12 | 80.7% |
| O=C1C=C(Nc2ccc(F)cc2)c2ccccc2C1=O | 96.4% [at 5 µM] |
| CCOC(=O)c1ccc(NC2=CC(=O)C(=O)c3ccccc32)cc1 | 92.8% |
| CCN(CC)S(=O)(=O)c1ccc(C(=O)OCn2nnc3ccccc3c2=O)cc1 | 91.7% |
| O=c1cc(-c2ccccc2Cl)oc2ccc([N+](=O)[O-])c(O)c12 | 87.9% |
| CCC/C(=N\NC(=O)c1ccco1)c1ccc(Cl)s1 | 103% [at 5 µM] |
| CCCc1cc(C(=O)Nc2ccccc2SC)no1 | 111% |
| Cc1ccc(C(=O)N/N=C\c2ccc([N+](=O)[O-])s2)cn1 | 77.5% |
| Cc1cc(C(=O)N/N=C/c2ccc([N+](=O)[O-])s2)n[nH]1 | 78.5% |
| Cc1cc(C)n(CC(=O)N/N=C/c2ccc([N+](=O)[O-])s2)n1 | 73.2% |
| O=c1oc(/C=C/c2ccc([N+](=O)[O-])s2)nc2ccccc12 | 111% |
| CCOC(=O)c1cc(-c2csc(COc3ccccc3)n2)on1 | 104% |
| O=C(N/N=C\C=C\c1ccco1)c1cncc(Br)c1 | 87% |
| CS(=O)(=O)Nc1cccc2cccnc12 | 76% |

Reference: PubChem BioAssay AID489018 (Southern Research Specialized Biocontainment Screening …, 2010)
